# Experimental data: PubChem BioAssay AID1508649 (National Center for Advancing Translational Sciences (NCATS), 2021)
# Among all 43,000 compounds or so, about 830 (1.9%) were called active. About 30% were inconclusive and are not listed. This is one part of a sample in which actives are shown more often than they occur. How the source made its calls: active means clear falling dose curves in both reporters; inconclusive means both reporters move, but less clearly or upward; inactive means either reporter flat; the % is the NLuc reporter signal.
# Experiment: Cell-based coincidence reporter assay to measure PMP22 gene transcription in S16 Pmp22-F2sN cells - Primary screen
# Details: S16 Pmp22-F2sN Schwann cells (luciferase reporters placed in the Pmp22 gene), FLuc/NLuc coincidence luminescence, 24 h; series mostly up to 57.5 µM; activity change, negative = inhibition: at the top concentration
# Excerpt: Assay Provider: Jim Inglese Ph.D. National Center for Advancing Translational Science, National Institutes of Health, Rockville, MD CMT is a heterogeneous group of neurological disorders that affect approximately 1 in 2,500 people. In particular, the most common form of CMT, CMT1A is genetically linked to the duplication of the PMP22 gene which leads to Schwann cell overexpression, thus manifesting itself as a typical case of dose-sensitive diseases. To identify small molecule compounds that can mediate the expression of PMP22 we developed a phenotypic assay screening strategy by utilizing genome editing techniques to construct Schwann cell lines containing novel reporter technology to monitor the transcriptional or translational regulation of PMP22. For high sensitivity we use a bioluminescent reporter system embedded in the 3' UTR of the PMP22 gene (S16(c9) Pmp22-F2sN) to identify compounds that inhibit gene expression. […] We can further discriminate the effect of all transcriptionally active molecules on PMP22 translation or stability with an assay that incorporates a short NLuc peptide (HiBiT) at the C-terminus of expressed PMP22 (S16(f8) PMP22-HiBiT) allowing alpha complementation and luminescence detection of membrane-associated PMP22 protein. These assays were screened against the NCATS Sytravon Library Collection. Miniaturization of these assays to 1536-well plate format for quantitative high throughput screening (qHTS) yielded rich data sets immediately from the qHTS assay (S16(c9) Pmp22-F2sN), when compared with data from a cell viability assay (Cell TiterGlo) to identify compounds that decreased the output signals through cellular toxicity to streamline the selection process of actives for subsequent characterization using the HiBiT assay (S16(f8) PMP22-HiBiT).
# Cell-based coincidence reporter assay to measure PMP22 gene transcription in S16 Pmp22-F2sN cells PROTOCOL TABLE (format as described by Inglese J, Shamu CE and Guy RK. 2007) SEQUENCE No. (e.g., 1, 2, 3, etc.); […] (e.g., Cells, Incubation, Reagent, etc.); VALUE and DESCRIPTION. 1. Cells. Add 500-1,000 cells in 4 uL in growth media (DMEM High Glucose, No Phenol Red media + 10% heat-inactivated FBS + 1% Pen/Strep supplemented media) per well into Greiner 1536-well white/solid bottom high base, TC-treated plates. 2. Compounds. Library compounds and controls added at 23nL per well, transferred by Pin Tool. 3. Incubation. Incubate plates at 37C, 5% CO2, 95% RH for 24 h. 4. Reagent. Add 3.5uL Nano-Glo Dual-Luciferase Reporter Assay System reagent 1: Lysis and FLuc reagent per well of Greiner 1536-well plates. 5. Incubation. Incubate plates at room temperature for 10 min., protect from light. 6. Detector. FLuc luminescence measured using CCD-based camera (Viewlux). 7. Reagent. Add 3.5uL Nano-Glo Dual-Luciferase Reporter Assay System reagent 2: Stop&Glo reagent per well of Greiner 1536-well plates. 8. Incubation. Incubate plates at room temperature for 10 min., protect from light. 9. Detector. NLuc luminescence measured using CCD-based camera (Viewlux). NOTES (numbers refer to Sequence numbers above; values are from representative experiments) 6. Luminescence Read #1 (FLuc): Clear filter; Exposure = 10 sec, Gain = High, Speed = Slow, Binning = 2X 9. Luminescence Read #2 (NLuc): Clear filter; Exposure = 1 sec, Gain = High, Speed = Slow, Binning = 2X REFERENCES: 1. Inglese J, Shamu CE and Guy RK, Reporting data from high throughput screening of small molecule libraries, Nature Chemical Biology, 2007, 3(8): 438-441. doi.org/10.1038/nchembio0807-438 2. Yasgar A, Shinn P, Jadhav A, Auld DS, Michael S, Zheng W, Austin CP, Inglese J and Simeonov A, Compound Management for Quantitative High-Throughput Screening. J. Assoc. Lab. Auto., 2008, 13: 79-89. doi: 10.1016/j.jala.2007.12.004
# On the % scale 0 is the no-effect control and ±100 the full control effect; potency means the concentration at half of the fitted maximal effect.
Structure (SMILES),Potency,"activity change, negative = inhibition"
CCOc1ccc(N2CC(c3nc4ccccc4n3CCOc3ccc(OC)cc3)CC2=O)cc1 (stereo not drawn),–,-6.83% (inactive)
Cc1cccc(-n2c(SCC(N)=O)nc3c(oc4ccccc43)c2=O)c1,–,-13.6% (inactive)
CCOC(=O)c1cc(OC(=O)c2ccccc2Cl)n(-c2ccccc2)n1,–,-11.1% (inactive)
COc1ccc(NC(C)=O)cc1NC(=O)CN1CCN(c2ccc(F)cc2)CC1,–,4.65% (inactive)
CCS(=O)(=O)c1nc(S(=O)(=O)c2ccc(C)cc2)c(NCc2ccc(Cl)cc2)s1,–,-7.32% (inactive)
Cc1nnc(SCC(=O)NCc2ccccc2Cl)c2nn(-c3ccccc3)c(C)c12,14.1 µM (active),–
COc1ccc(C(=O)COC(=O)CCCC(=O)Nc2cc(C(F)(F)F)ccc2Cl)cc1,–,3.27% (inactive)
O=C(Cn1nc(Cc2cccnc2)c2ccccc2c1=O)N1CCN(c2ccccc2F)CC1,–,-3.71% (inactive)
CC(=O)N1CCCc2cc(S(=O)(=O)N3CCCC(C(=O)N4CCN(c5cccc(Cl)c5)CC4)C3)ccc21 (stereo not drawn),10 µM (active),–
O=C(c1ccc(C(F)(F)F)cc1)N1CCC(c2nc(-c3ccc(S(=O)(=O)N4CCCC4)cc3)no2)CC1,14.2 µM (active),–
CCc1cnc2c(c1SCC(=O)N1CCC(C)CC1)c(=O)n(C)c(=O)n2C,–,-1.6% (inactive)
CCc1ccccc1NC(=O)Cc1cn(C)c2ccccc12,–,-23.8% (inactive)
Cc1ccc(NC(=O)Cn2cnc3nc4c(cc3c2=O)CCCC4)cc1Cl,–,23.1% (inactive)
O=C(CCS(=O)(=O)c1ccccc1)N(Cc1cccnc1)c1nc2c(F)cccc2s1,10.6 µM (active),–
CCC(C)c1ccc2oc(-c3ccc(NC(=O)c4cc5ccccc5o4)cc3)nc2c1 (stereo not drawn),–,-12.1% (inactive)
Cc1ccc(C)c(N2CCN(C(=O)Cc3c(C(=O)O)c(C)cn3C)CC2)c1,–,0.691% (inactive)
O=C(NCCCN1CCN(c2cccc(Cl)c2)CC1)c1nnc(Cc2ccc(F)cc2Cl)o1,18.9 µM (active),–
Cc1cccc(Nc2cc(C)nc(-n3nc(C)cc3C)n2)c1,9.15 µM (active),–
COc1cc(NC(=O)c2nc3ccccc3nc2C)cc(OC)c1OC,–,-18.9% (inactive)
COc1cccc(N2CCN(S(=O)(=O)c3ccc4c(c3)CCCN4C(C)=O)CC2)c1,–,-20.8% (inactive)
COc1ccc(OC)c(NC(=O)C2CCN(S(=O)(=O)c3ccc(C)cc3)CC2)c1,–,2.94% (inactive)
COc1ccccc1-c1cc2nc(C)c(CCC(=O)NC3CCCCC3)c(C)n2n1,–,-2.27% (inactive)
COc1ccc(CNC(=O)C2=Cc3cccc(OC)c3OC2)cc1OC,–,3.11% (inactive)
COc1cccc(C(=O)NC2(C(F)(F)F)C(=O)Nc3c2c(=O)[nH]c(=O)n3-c2ccc(C)cc2)c1 (stereo not drawn),–,-20.3% (inactive)

Structure (SMILES),Potency,"activity change, negative = inhibition"
COc1cccc(CNS(=O)(=O)c2cc3c(cc2C)n(C)c(=O)c(=O)n3C)c1,–,-24.1% (inactive)
COc1cccc(C(=O)Nc2ccc3nc4n(c(=O)c3c2)CCCCC4)c1,–,-16.8% (inactive)
COc1ccc(N2CCN(C(=O)c3c(C)oc4nc(C)nc(N5CCCC5)c34)CC2)cc1,–,-27.4% (inactive)
CSc1oc(-c2cccs2)nc1S(=O)(=O)c1ccc(Br)cc1,–,49.8% (inactive)
O=C(CSc1nc(=O)n(Cc2cccnc2)c2c1CCC2)Nc1ccc(F)cc1F,–,-25.4% (inactive)
CCc1ccc(Nc2nn3c(=O)c4cc5c(cc4nc3s2)OCO5)cc1,–,-6.98% (inactive)
CCc1ccc(NC(=O)c2cc(S(=O)(=O)N3CCCC(C)C3)cn2C)cc1 (stereo not drawn),–,-12.6% (inactive)
Cc1cccc(C(=O)Nc2ccc(-c3nc4ncccc4o3)cc2C)c1,–,-4.56% (inactive)
CCCn1c2ccccc2c2cnn(CC(=O)NCC3CCN(Cc4ccc(C)cc4)CC3)c(=O)c21,18.9 µM (active),–
Cc1cc(F)ccc1NC1(c2ccccc2)C(=O)c2ccccc2C1=O,–,-17.3% (inactive)
Cc1ccc(CNC(=O)c2c(O)nc3c(C)cccn3c2=O)cc1,–,25.4% (inactive)
COc1ccc(-c2cc(C(=O)NCc3cc(OC)c(OC)c(OC)c3)[nH]n2)cc1,–,-8.61% (inactive)
CCCS(=O)(=O)c1ncc(Cl)c(C(=O)Nc2scc(-c3ccccc3)c2C(=O)OCC)n1,5.97 µM (active),–
COc1ccc(OC)c(CNC(=O)Cn2nc(C)c3c(C)n(-c4ccccc4)nc3c2=O)c1,–,-3.25% (inactive)
Cc1ccc2ncc(C(=O)Nc3ccc(OC(F)(F)F)cc3)c(=O)n2c1,–,-9.44% (inactive)
CCOC(=O)c1ccc(NC(=O)c2nc(SCc3ccc(F)cc3)ncc2Cl)cc1,–,-29.1% (inactive)
O=C(NCC(c1ccco1)S(=O)(=O)c1cccs1)c1ccc(F)cc1 (stereo not drawn),–,-8.16% (inactive)
CC(C)(C)c1ccc(C(=O)NCC(c2ccco2)S(=O)(=O)c2ccc(F)cc2)cc1 (stereo not drawn),15.8 µM (active),–
COc1ccc(NC(=O)c2oc3ccc(S(=O)(=O)N4CCOCC4)cc3c2C)cc1,–,14.2% (inactive)
COc1cc(C)ccc1OCCSc1nc2ccc(NC(=O)c3ccc(C)cc3)cc2s1,–,-8.04% (inactive)
Cc1ccc(C2C=C(c3ccc(Cl)cc3)Nc3nc(NC(=O)CCC(=O)O)nn32)cc1 (stereo not drawn),–,-1.58% (inactive)
Cc1nnc(C)n1-c1ccc(C(=O)Nc2cccc(Br)c2)cc1,–,23.7% (inactive)
Brc1ccc(-c2noc(-c3ccccc3)n2)o1,–,-13.7% (inactive)
CCCn1c(=N)c(C(=O)NCc2ccccc2)cc2c(=O)n3cccc(C)c3nc21,2.24 µM (active),–
